An excerpt weighted towards active compounds, which were near 3.1% of everything screened.
HIF-2a inh = inhibitors of HIF-2a | 360,000 compounds, 0.72% hits | 786-0 RCC cells HIF-2a reporter, luciferase luminescence, overnight | inhibition, % at 18.8 µM;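 active = inhibition of the luminescence signal of 40% or more relative to plate controls, in a single-dose primary screen at 18.75 µM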
KKLEB tox = reduces viability of KKLEB cystic fibrosis airway cells; AID 602141; activity change (cytotoxicity), % at 5 µM; KKLEB CF airway cells viability, ATPlite luminescence, overnight; stronger effect = lower value; cells stimulated with P. aeruginosa culture filtrate; 360,000 compounds, 0.36% hits;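 active = corrected activity change at or below -50% at 5 µM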
TRPM1 prom inh = reduces MITF-dependent TRPM1 promoter luciferase signal | inhibition, % at 12.5 µM | AID 488899 | 330,000 compounds, 0.83% hits | SK-MEL-5 TRPM1 promoter luciferase, 24 h;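 active = mean inhibition across replicates of 60% or more, whatever share of single replicates reaches that level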
ABHD5 PLIN5 PPI = blocks binding of human ABHD5 to perilipin-5 | 360,000 compounds, 0.78% hits | Split G. princeps luciferase complementation, luminescence, 4 h | inhibition, % at 4 µM | Q00G26+Q8WTS1;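 active = inhibition above the mean inhibition across every tested compound plus 3 SD, cut at about 22% in these data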;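 also: 0% = DMSO only wells and the 100% control is not disclosed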
Peg3 prom inh-1 = Peg3 promoter activity inhibition | HeLa PEG-Prom luciferase reporter, luminescence, overnight | inhibition, % at 20 µM | 360,000 compounds, 1.7% hits | AID 588405;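 active = inhibition of at least 50% at 20 µM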
CF NFkB block = cystic fibrosis NF-kB activation inhibition. KKLEB NF-kB-GFP reporter, PAF-induced, GFP fluorescence overnight. inhibition, % at 5 µM. 360,000 compounds, 0.86% hits;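 active = at least 50% inhibition at 5 µM, scaled per plate between neutral and stimulator controls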;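 also: PAF is a Pseudomonas aeruginosa culture filtrate used as stimulus; plate controls were PAF-stimulated DMSO wells for no effect and unstimulated DMSO wells for full effect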
Peg3 prom inh-2 = Peg3 promoter inhibition confirmation. HeLa PEG-Prom luciferase reporter, luminescence, overnight. shares compounds with Peg3 prom inh-1. 1,300 compounds, 84% hits. inhibition, % at 20 µM;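 active = at 20 µM dose, 40% or more inhibition averaged across four replicates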
ABHD5-PLIN5 conf = confirmation of human ABHD5-PLIN5 interaction inhibitors; shares compounds with ABHD5 PLIN5 PPI; biochemical ABHD5-PLIN5 interaction, luminescence; inhibition, % at 4 µM; 2,200 compounds, 67% hits; in the data active = inhibition above about 23%;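 also: 0% = DMSO vehicle wells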
HNF4 split-luc = HNF4 split-luciferase signal hit, counter-screen; HNF4 dimerization, luminescence, biochemical; inhibition, % at 4 µM; 2,200 compounds, 77% hits; shares compounds with ABHD5 PLIN5 PPI;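 active = mean inhibition across replicate wells exceeding the computed hit threshold, cut at about 13% in these data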;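 also: light from luciferase halves that rejoin when HNF4 fusion proteins dimerize; 0% = DMSO only wells and the 100% control is not given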
Mdm2-MdmX confirm = Mdm2/MdmX (human) interaction inhibition, confirmed; shares compounds with HIF-2a inh; SaOS-2 split-luciferase Mdm2/MdmX complementation, luminescence; inhibition, % at 8 µM; 740 compounds, 99% hits; AID 504601;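 active = mean inhibition of the luminescence signal across two replicates at or above 26 percent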
Target sequence (O15151 whole entry, looked up): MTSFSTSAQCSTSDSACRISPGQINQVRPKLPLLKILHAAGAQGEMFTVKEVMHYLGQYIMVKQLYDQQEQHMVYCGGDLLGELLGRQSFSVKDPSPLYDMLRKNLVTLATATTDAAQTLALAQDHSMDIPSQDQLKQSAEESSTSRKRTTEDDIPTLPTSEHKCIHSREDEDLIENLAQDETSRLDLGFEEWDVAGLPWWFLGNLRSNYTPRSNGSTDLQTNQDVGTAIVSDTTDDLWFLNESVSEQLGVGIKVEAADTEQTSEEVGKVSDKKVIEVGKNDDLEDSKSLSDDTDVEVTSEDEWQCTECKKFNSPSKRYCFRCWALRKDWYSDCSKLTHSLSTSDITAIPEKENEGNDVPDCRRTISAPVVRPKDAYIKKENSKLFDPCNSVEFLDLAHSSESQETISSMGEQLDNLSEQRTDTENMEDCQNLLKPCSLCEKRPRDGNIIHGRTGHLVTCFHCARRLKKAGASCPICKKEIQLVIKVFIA
Target sequence (Q00987 whole entry, looked up): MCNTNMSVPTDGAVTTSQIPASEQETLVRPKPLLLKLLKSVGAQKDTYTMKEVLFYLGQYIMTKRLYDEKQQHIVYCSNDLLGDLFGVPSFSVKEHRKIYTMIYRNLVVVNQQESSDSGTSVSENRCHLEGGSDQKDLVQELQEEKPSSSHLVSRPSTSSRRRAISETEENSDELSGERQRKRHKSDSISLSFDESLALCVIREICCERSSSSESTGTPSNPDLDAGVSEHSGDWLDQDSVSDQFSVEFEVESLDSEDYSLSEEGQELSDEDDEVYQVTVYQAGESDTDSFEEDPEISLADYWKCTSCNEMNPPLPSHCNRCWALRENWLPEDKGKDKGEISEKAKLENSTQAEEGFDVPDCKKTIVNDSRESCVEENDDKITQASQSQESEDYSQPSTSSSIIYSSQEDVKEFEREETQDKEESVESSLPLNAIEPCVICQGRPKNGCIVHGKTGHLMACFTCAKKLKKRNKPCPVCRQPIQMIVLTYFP
HIF-2a inh conf = confirmation of HIF-2a inhibitors. shares compounds with HIF-2a inh. 786-0 RCC cells, HIF-2a luciferase reporter luminescence, overnight. inhibition, % at 18.8 µM. 1,800 compounds, 56% hits. AID 651580;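 active = mean inhibition across four replicates of at least 40 percent at the single tested concentration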
HIF-1a counter = HIF-1a inhibition counter-screen for HIF-2a hits. shares compounds with HIF-2a inh. inhibition, % at 18.8 µM. 1,800 compounds, 72% hits. MiaPaCa-2 HIF-1a luciferase reporter, desferoxamine, overnight;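 active = mean inhibition of the reporter signal across four replicates at the single tested dose of 50% or more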
* = called active by the depositor; x = no result shown.

SMILES | HIF-2a inh | KKLEB tox | TRPM1 prom inh | ABHD5 PLIN5 PPI | Peg3 prom inh-1 | CF NFkB block | Peg3 prom inh-2 | HIF-2a inh conf | HIF-1a counter | others
N#C/C(C(=O)NCc1ccco1)=C1/SC(Cc2ccc(Cl)cc2)C(=O)N1c1ccccc1 (stereo not given) | 14.2 | 0.8 | 7.8 | 8.8 | -6.9 | 13.6 | x | x | x
Cc1ccccc1OCC(O)CNC1CCC(NCC(O)COc2ccccc2C)CC1 (stereo not given) | 93.5* | -37.1 | 99.1* | 12.4 | 101.2* | 37.5 | 99.5* | 20.9 | 104.9* | Mdm2-MdmX confirm=103.2*
N/C(=N\OC(=O)c1ccc([N+](=O)[O-])cc1Cl)c1ccccn1 | 40.7* | -30.2 | 55.9 | 3.9 | 50.0* | -25.3 | 21.3 | 28.1 | 61.6*
CC(C)C[C@@H](CN1CCC[C@@H]1CN1C(=S)NC[C@@H]1Cc1ccccc1)N1C[C@H](Cc2ccc(O)cc2)N(CC2CCCCC2)C1=S | -1.0 | -10.5 | x | 2.4 | -11.6 | 22.8 | x | x | x
COc1ccc(-c2c(C#N)c(N)nc3sc(C(=O)c4ccccc4)c(N)c23)cc1 | 0.8 | -1.7 | 6.1 | -1.1 | 19.2 | 5.6 | x | x | x
CCc1cnc(Nc2nc(C(N)Cc3ccc(Cl)cc3)cs2)nc1 (stereo not given) | 9.4 | -2.4 | x | -9.6 | 3.6 | 0.7 | x | x | x
Cc1cc(C(=O)COC(=O)c2ccccc2O)c(C)n1Cc1cccs1 | 89.9* | -44.3 | 90.4* | 3.4 | 90.7* | 13.1 | 87.0* | 96.0* | 96.8*
CC(=O)c1sc(Nc2nc3ccc(F)cc3s2)nc1C | -206.6 | -5.8 | -50.5 | 0.2 | -266.9 | -2.1 | x | x | x
Cc1cc(C(=O)COC(=O)c2ccccc2O)c(C)n1CC1CCCO1 (stereo not given) | 90.3* | -21.8 | 84.0* | -0.8 | 84.8* | 30.9 | 92.0* | 94.9* | 98.2*
CCCOc1cccc(-c2cc(C(=O)N/N=C/c3cccnc3)c3ccccc3n2)c1 | -144.0 | -11.7 | -3.1 | 4.0 | -44.1 | -3.5 | x | x | x
O=C(Cn1ncc(Cl)c(Cl)c1=O)N1CCc2ccccc21 | 93.7* | -87.8* | 99.3* | 5.5 | 107.8* | 102.8* | 99.2* | 98.1* | 106.1*
O=C(O)CSCC(=O)Nc1ccc(C2CCCCC2)cc1 | 81.2* | 3.2 | 74.0* | 1.9 | 71.4* | 2.5 | 76.5* | 95.1* | 93.5*
COc1ccc(OC(=O)c2ccc(OC)c(S(=O)(=O)N3CCOCC3)c2)cc1 | 12.9 | 16.1 | 2.9 | 6.1 | 10.4 | 0.3 | x | x | x
O=C(NCCc1ccccc1)c1ccc2c(c1)OCCCO2 | 92.2* | -51.7* | 91.7* | -9.4 | 107.8* | 2.7 | 94.5* | x | x | Mdm2-MdmX confirm=99.5*
CCn1c(C)cc(C(=O)COC(=O)c2ccccc2[N+](=O)[O-])c1C | 81.6* | -66.8* | 96.6* | -9.7 | 93.6* | 5.0 | 91.2* | 87.4* | 87.0* | Mdm2-MdmX confirm=98.5*
COC(=O)c1cc(=O)n(Cc2ccco2)c(=Nc2ccc(F)cc2)s1 | 49.1* | -18.5 | x | 30.9* | 82.0* | 40.1 | 84.2* | 60.3* | 96.8* | ABHD5-PLIN5 conf=65.0*;HNF4 split-luc=44.2*
COCCn1c(C)cc(C(=O)COC(=O)c2ccccc2Br)c1C | 48.1* | -35.6 | 81.0* | 0.6 | 78.2* | 14.4 | 68.6* | 42.0* | 75.9*
CCOc1cc(/C=C\[N+](=O)[O-])ccc1OCC(=O)Nc1ccccc1C | 95.9* | -1.1 | 90.7* | 55.3* | 114.9* | -21.9 | 91.1* | 26.5 | 105.5* | ABHD5-PLIN5 conf=95.6*;HNF4 split-luc=102.1*;Mdm2-MdmX confirm=100.2*
C[C@H](NS(=O)(=O)OCC(Cl)(Cl)Cl)C1CC1c1ccccc1 (stereo not given in full) | 17.5 | -10.5 | -3.1 | -7.4 | 4.6 | -11.5 | x | x | x
O=C(NCCc1ccccc1)c1ccc2c(c1)OCCO2 | 84.2* | -27.0 | 88.2* | -6.2 | 104.7* | -47.3 | 90.2* | 90.8* | 94.9*
Cc1cc(C(=O)COC(=O)c2ccccc2Br)c(C)n1CC1CCCO1 (stereo not given) | 55.2* | -31.8 | 75.6* | -6.7 | 53.8* | 15.1 | 78.2* | 67.7* | 89.5*
C=CCN1C(=O)c2ccc(C(=O)OCC(=O)N(CC)c3c(N)n(Cc4ccccc4)c(=O)[nH]c3=O)cc2C1=O | 6.7 | 15.6 | 2.5 | -9.2 | -2.2 | -4.4 | x | x | x
CCCCCC1C(=O)N2C=C(c3ccccc3)c3ccccc3N2C1=O (stereo not given) | 6.0 | 0.7 | -3.9 | -8.2 | -10.8 | -19.1 | x | x | x
Cc1ccccc1CN(C)C(C)C(=O)Nc1ccccc1F (stereo not given) | 5.9 | -8.8 | -11.1 | -1.1 | 5.9 | 20.4 | x | x | x
O=C(NCCCN1CCOCC1)c1onc(CSc2ccccn2)c1C(=O)NCCCN1CCOCC1 | 2.6 | 12.6 | 3.5 | -3.8 | 3.4 | -15.1 | x | x | x
SMILES | HIF-2a inh | KKLEB tox | TRPM1 prom inh | ABHD5 PLIN5 PPI | Peg3 prom inh-1 | CF NFkB block | Peg3 prom inh-2 | HIF-2a inh conf | HIF-1a counter | others
CCCCCN(C(=O)CCC(=O)OCc1ccc(C(C)(C)C)cc1)c1c(N)n(CCCC)c(=O)[nH]c1=O | 18.6 | -6.9 | 18.4 | 0.2 | 19.2 | 37.3 | x | x | x
COCOCCn1cc(CN2CCS(=O)(=O)N(Cc3ccc(-c4ccc(OC)nc4)cc3)C(C(C)C)C2=O)nn1 (stereo not given) | -20.5 | 22.8 | x | 5.7 | -15.1 | -17.6 | x | x | x
N#C/C(=C\c1cccc([N+](=O)[O-])c1)C(=O)NCc1ccc(Cl)cc1 | 65.7* | 0.2 | 52.7 | 7.5 | 111.2* | 4.7 | 96.2* | 59.8* | 105.6*
COc1ccc(NS(=O)(=O)c2cc(NC(=O)c3ccc(F)cc3)ccc2OC)cc1 | 16.9 | -8.2 | 21.2 | 3.2 | 22.9 | -1.7 | x | x | x
Cc1nc(C(=O)O)cc2c1[nH]c1ccccc12 | 8.7 | -1.4 | 7.6 | 0.5 | -0.1 | -6.8 | x | x | x
CCCS(=O)(=O)NC(=O)C1(C)CCN(C(=O)c2cc(C)on2)C1 (stereo not given) | 8.5 | -6.0 | x | -1.1 | -5.5 | -3.4 | x | x | x
CC(C)=CCC/C(C)=C/CNC(=O)CC1C[C@H](C(=O)N2CCOCC2)[C@@]2(C)c3[nH]c4ccccc4c3CCN2C1=O (stereo not given in full) | 15.9 | 4.1 | 20.9 | -0.1 | 17.3 | -1.1 | x | x | x
O=C(Nc1ccc(Cc2ccncc2)cc1)c1ccc([N+](=O)[O-])o1 | 53.5* | -4.0 | 45.1 | -8.5 | 102.8* | 44.7 | 95.1* | 27.0 | 101.5*
